Assay results reported in PubChem BioAssay AID686971 (National Center for Advancing Translational Sciences (NCATS), 2013).
The whole screen tested about 360,000 compounds, of which about 7,500 (2.1%) were called active. Not shown: some 8% with an inconclusive outcome. What follows is part of a selection rich in actives, with near analogues and random picks from the rest. Values without a mark were called inactive. Calls follow the shape of the dose curve; as a rule, active = well fitted cell-killing curve with a large enough effect; inconclusive = small, poorly fitted or top-dose-only effect, or effect the other way, or another doubt; inactive = no such curve, though single readings can be large or run the other way.

Experiment: qHTS for induction of synthetic lethality in tumor cells producing 2HG: qHTS for the HT-1080-IDH1KD cell line;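 as to activity, negative = toxicity: 0% = DMSO wells and -100% = cell-free medium wells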
Details: HT-1080 IDH1 knockdown viability, ATP luminescence, 48 h; series mostly up to 46.1 µM; activity, negative = toxicity: at the top concentration
Method in brief: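 Assay cells: HT-1080 with IDH1 knockdown, 750 per well, RPMI/5% FBS. Exposure: 48 h at 37 °C following 2 h pre-incubation. Read: CellTiter-Glo luminescence; fitted concentration-response, curve class assigned.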
Potency is read from the fitted curve at half-maximal effect.

Row | Compound | activity, negative = toxicity [%] | Potency
1 | CCOC(=O)[C@]12CCCC=C1N(Cc1cccc3ccccc13)C(=O)[C@H](CC(=O)NCC13CC4CC(CC(C4)C1)C3)C2 | – | 23.1 µM (active)
2 | CC(C)c1ccc(NC(=S)NNc2ccc(Cl)c(C(=O)O)c2)cc1 | -3.36 | –
3 | CC(=O)c1ccc(Oc2cc(C)nc(-n3nc(C)cc3C)n2)cc1 | – | 4.61 µM (active)
4 | Cc1nc2ccccn2c(=O)c1NC(=O)c1ccc(Br)o1 | 8.09 | –
5 | CC(C)(C)CC(=O)Nc1nnc(SCC(=O)NCc2cccs2)s1 | 1.04 | –
6 | Clc1cccc(-c2nc(NCC3CCCO3)c3ccccc3n2)c1 (stereo unspecified) | -27.2 | –
7 | Cn1cnc(S(=O)(=O)N2C[C@@H](O)COC[C@@H]3O[C@H](CC(=O)NC4CCC4)CC[C@H]32)c1 | 25.4 | –
8 | CCCCN(CCCC)CCC(O)c1cc2c(Cl)cc(Cl)cc2c2cc(C(F)(F)F)ccc12 (stereo unspecified) | – | 20.6 µM (active)
9 | CCc1cccc(CC)c1N1C(=O)CC(Sc2ccccc2N)C1=O (stereo unspecified) | 2.31 | –
10 | O=C1c2ccccc2C(=O)N1CCC#Cc1ccc2cc(C3(O)CCCCC3)oc(=O)c2c1 | 12.8 | –
11 | Cc1onc(-c2ccccc2Cl)c1C(=O)OCc1nnc(-c2ccccc2)o1 | -11 | –
12 | COc1ccc(C(=O)N2CCCCC2c2cc(C(=O)Nc3ccc(F)c(Cl)c3)no2)cc1 (stereo unspecified) | -2.02 | –
13 | CCOC(=O)/C(=C\c1ccc([N+](=O)[O-])cc1)C(=O)c1cc(C(C)=O)c(Nc2ccccc2)s1 | 17.6 | –
14 | COc1ccc(NC(=O)c2cc(=O)[nH]c3ccccc23)cc1S(=O)(=O)N1CCOCC1 | 4.67 | –
15 | COc1cccc(C(=O)Nc2ccc3nc4n(c(=O)c3c2)CCCCC4)c1 | -9.88 | –
16 | Cc1ccc(S(=O)(=O)N2CC3C(=O)C[C@@H](c4ccccc4Cl)N(S(=O)(=O)c4ccc(C)cc4)C3CC2c2ccccc2)cc1 (stereo partly specified) | 6.47 | –
17 | COc1ccc(C(O)c2nc(-c3ccc(OC)nc3)cs2)cc1 (stereo unspecified) | 5.6 | –
18 | CCCOc1ccc(C2NC(=O)NC(c3ccccc3)=C2C(C)=O)cc1OCC (stereo unspecified) | -22.4 | –
19 | Oc1c(C(c2ccccn2)N2CCOCC2)ccc2cccnc12 (stereo unspecified) | – | 0.251 µM (active)
20 | Cc1cccc(NC(=O)c2nc(S(=O)(=O)Cc3ccccc3)ncc2Cl)c1 | – | 6.51 µM (active)
21 | O=C(Oc1ccc([N+](=O)[O-])cc1)c1ccc2ccccc2n1 | -24 | –
22 | COc1cc(C#Cc2ccc3cc(CCCO)oc(=O)c3c2)cc(OC)c1 | – | 2.06 µM (active)

Row | Compound | activity, negative = toxicity [%] | Potency
23 | Cc1c(/C=N/N2C(=O)C3C4C=CC(C4)C3C2=O)c2ccccc2n1C (stereo unspecified) | -0.0518 | –
24 | CCOc1cc(/C=C(\C#N)c2nc(-c3cccs3)c(NC(C)=O)s2)ccc1O | – | 2.91 µM (active)
25 | COc1ccccc1-n1nnnc1S(=O)(=O)Cc1ccc(Cl)cc1 | – | 16.4 µM (active)
26 | COc1ccc(C(=O)OCC(=O)Nc2cc(C)on2)cc1F | 15.1 | –
27 | Cn1nc(N)c2ncc(C(Cl)(Cl)Cl)nc21 | -5.53 | –
28 | COc1ccc(OC)c(NC(=O)C2(C)CCN2C(=O)Cc2ccccc2)c1 (stereo unspecified) | 13.4 | –
29 | COc1ccc(NC(=O)C(Br)C(C)C)cc1 (stereo unspecified) | -0.582 | –
30 | CC1CCCCN1S(=O)(=O)c1ccc(C(=O)Nc2nnc(-c3cccs3)o2)cc1 (stereo unspecified) | – | 8.2 µM (active)
31 | CC(C)(C)C(=O)c1c(N)[nH]c(C(=O)c2ccccc2)c1-c1ccc(F)cc1 | 8.65 | –
32 | COc1ccccc1OCCOc1ccc(/C=N/n2cnnc2)cc1 | – | 20.6 µM (active)
33 | O=C1NC[C@H](CCCCN2C[C@H](Cc3ccc(O)cc3)N(CC3CCCCC3)C(=O)C2=O)N(CCc2ccccc2)C1=O | 8.08 | –
34 | O=C(Nc1ccccc1)c1ccccc1Br | 10.7 | –
35 | COCCNC(=O)C1(C)CCCN(Cc2cccc(F)c2)C1 (stereo unspecified) | 9.99 | –
36 | CC(C)N1C(=O)c2ccccc2NC(=O)C1C(=O)NCc1cccs1 (stereo unspecified) | 25.2 | –
37 | COc1ccccc1NC(=O)[C@H](COCc1ccccc1)NC(=O)OC(C)(C)C | -8.92 | –
38 | COC(=O)C[C@H]1C=C[C@H](NC(=O)c2ccc(F)cc2)[C@@H](CO)O1 | -11.6 | –
39 | CC(C)(C)CC(=O)Nc1nc(C(N)Cc2ccc(C(F)(F)F)cc2)cs1 (stereo unspecified) | – | 18.4 µM (active)
40 | CN1CCN(c2ccc3c(c2)OC[C@H](Cc2ccccc2)NS3(=O)=O)CC1 | 5.51 | –
41 | COc1ccccc1CNC(=O)c1cc(-c2cc(F)ccc2OC)n[nH]1 | -19.4 | –
42 | COc1ccccc1CCNC(=O)C(=O)NCCC1CCCCN1S(=O)(=O)c1cccs1 (stereo unspecified) | -23.9 | –
43 | COc1ccc(CC(N)c2csc(NC(=O)Nc3ccc(C(C)C)cc3)n2)cc1 (stereo unspecified) | – | 14.6 µM (active)
44 | Cc1ccccc1S(=O)(=O)NC(=O)C1(C)CCN1C(=O)Cc1ccc(Cl)cc1Cl (stereo unspecified) | 26.8 | –

Row | Compound | activity, negative = toxicity [%] | Potency
45 | COc1ccc(CC(=O)N/N=C/c2cc([N+](=O)[O-])cc(Br)c2O)cc1 | 3.84 | –
46 | COC(=O)c1ccc2nc(-c3ccccc3)c(Cc3ccc(OC)cc3C)n2c1 | 5.54 | –
47 | NNC(=O)c1nnn(-c2nonc2N)c1CN1CCCC1 | -3.44 | –
48 | COc1cccc(C(NC(C)=O)c2nc(-c3ccccc3OC)cs2)c1 (stereo unspecified) | 3.25 | –
49 | Cc1cccc(C(=O)Nc2ccc(C(=O)N/N=C/c3cccc(C)n3)cc2)c1 | -19.7 | –
50 | CCCNC(=O)C1(C)CCN(Cc2csc(-c3ccc(Cl)cc3)n2)C1 (stereo unspecified) | -27.7 | –
51 | CC(C)c1nccn1S(=O)(=O)c1cc([N+](=O)[O-])ccc1Cl | 2.08 | –
52 | C1=C(CCNc2ncnc3c2cnn3-c2ccccc2)CCCC1 | -4.48 | –
53 | CC(=O)N(Cc1cc(=O)[nH]c2ccccc12)c1ccc(C)cc1C | -12.4 | –
54 | CN(C)CCCOc1ccc(-c2ccc3nccn3c2)cn1 | 2.09 | –
55 | COc1ccc(CS(=O)/C(Cl)=C(/Cl)C(=O)Nc2ccc(OC)nc2)cc1 (stereo unspecified) | – | 18.4 µM (active)
56 | O=C1C=C(NS(=O)(=O)c2ccccc2)C(=O)c2ccccc21 | -20.1 | –
57 | Nc1cc(C(=O)N2CCN(c3ccccc3Cl)CC2)ccc1N1CC2CC(C1)c1cccc(=O)n1C2 (stereo unspecified) | 0.978 | –
58 | COc1ccc(OC)c(C(O)c2ncc(-c3cccc(C(F)(F)F)c3)[nH]2)c1 (stereo unspecified) | 7.34 | –
59 | CCCC(=O)N1CCC1(C)C(=O)NS(=O)(=O)c1ccc(Cl)cc1 (stereo unspecified) | 0.37 | –
60 | C/C(=N\NC(=S)NC(C)C)c1ccc(C(C)(C)C)cc1 | – | 16.4 µM (active)
61 | CCC(CC)C(C(=O)NC1CCCC1)N1CCN(c2cc(C)nc3ccccc23)CC1 (stereo unspecified) | -24.2 | –
62 | CCn1c(SCC(=O)N2CCCC2=O)nc2ccccc21 | 7.12 | –
63 | CCCOc1ccccc1-c1nc(SCCC(=O)O)n[nH]1 | -22.7 | –
64 | Nc1nc2c(ncn2[C@@H]2O[C@H](CNCc3ccc(OCCCN4CCOCC4)cc3)[C@@H](O)[C@H]2O)c(=O)[nH]1 | 22.6 | –
65 | CN(C)CCOc1ccc(Cl)cc1C(C)(C)C | -2.96 | –
66 | Cc1nc2ccccc2nc1CC(O)(c1ccccc1)c1ccccc1 | 13.3 | –
